# Experimental data published in PubChem BioAssay (NCI).
# “And” between values parts separate entries of the source, which are not always exact repeats. Equal entries are not always repeated. About 83,000 compounds went through this panel and 20% of them were active in at least one assay; those are over-represented in the sample as a whole.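 The endpoint reported here, percent growth, reads 100 for growth as untreated, 0 for no net growth and -100 for all cells dead.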 The source made the active and inactive calls. The calls were made as follows: active = growth percent below 10; inactive = the rest.
# Legend:
# Assay in all cases: NCI-60 one-dose screen, 48 h (100 = growth as untreated, 0 = no growth, -100 = all killed)
# Conditions in all cases: 10 µM unless noted
# SK-MEL-2 melanoma = tested on: SK-MEL-2 melanoma
# EKVX NSCLC = tested on: EKVX NSCLC
# SN12C renal = tested on: SN12C renal
# UO-31 renal = tested on: UO-31 renal
# TK-10 renal = tested on: TK-10 renal
# ACHN renal = tested on: ACHN renal
# CAKI-1 renal = tested on: CAKI-1 renal
# A498 renal = tested on: A498 renal
# HL-60(TB) leukemia = tested on: HL-60(TB) leukemia
# CCRF-CEM leukemia = tested on: CCRF-CEM leukemia
# MOLT-4 leukemia = tested on: MOLT-4 leukemia
# SR leukemia = tested on: SR leukemia
# RPMI-8226 leukemia = tested on: RPMI-8226 leukemia
# OVCAR-8 ovarian = tested on: OVCAR-8 ovarian
# OVCAR-5 ovarian = tested on: OVCAR-5 ovarian
# OVCAR-4 ovarian = tested on: OVCAR-4 ovarian
# SK-OV-3 ovarian = tested on: SK-OV-3 ovarian
# IGROV1 ovarian = tested on: IGROV1 ovarian
# OVCAR-3 ovarian = tested on: OVCAR-3 ovarian
# HS 578T breast = tested on: HS 578T breast
Compound,growth (SK-MEL-2 melanoma),growth (EKVX NSCLC),growth (SN12C renal),growth (UO-31 renal),growth (TK-10 renal),growth (ACHN renal),growth (CAKI-1 renal),growth (A498 renal),growth (HL-60(TB) leukemia),growth (CCRF-CEM leukemia),growth (MOLT-4 leukemia),growth (SR leukemia),growth (RPMI-8226 leukemia),growth (OVCAR-8 ovarian),growth (OVCAR-5 ovarian),growth (OVCAR-4 ovarian),growth (SK-OV-3 ovarian),growth (IGROV1 ovarian),growth (OVCAR-3 ovarian),growth (HS 578T breast)
C=CCOC(=O)C(Br)CC (stereo unspecified),106% (inactive),107% (inactive),111% (inactive),94.6% (inactive),103% (inactive),100% (inactive),101% (inactive),90.4% (inactive),101% (inactive),107% (inactive),102% (inactive),100% (inactive),112% (inactive),106% (inactive),113% (inactive),108% (inactive),105% (inactive),115% (inactive),105% (inactive),104% (inactive)
O=C1C=C(N2CC2)c2ccccc2C1=O,90.7% (inactive),114% (inactive),51.2% (inactive),53.9% (inactive),118% (inactive),21% (inactive),32.3% (inactive),102% (inactive),8.35% (active),-11.5% (active),5.2% (active),0.0144% (active),40.5% (inactive),73.2% (inactive),123% (inactive),96.1% (inactive),76% (inactive),–,83.3% (inactive),107% (inactive)
Cc1cc(C(C)(C)C)ccc1O,110% (inactive),112% (inactive),114% (inactive),86.9% (inactive),108% (inactive),112% (inactive),101% (inactive),96% (inactive),96.9% (inactive),106% (inactive),99.5% (inactive),93.8% (inactive),105% (inactive),102% (inactive),120% (inactive),109% (inactive),100% (inactive),107% (inactive),105% (inactive),99.8% (inactive)
COc1cc(/C=C\[N+](=O)[O-])ccc1OCc1ccccc1,89.5% (inactive),91.5% (inactive),56.6% (inactive),30.2% (inactive),66.3% (inactive),46.4% (inactive),73.7% (inactive),71.1% (inactive),3.4% (active),14.5% (inactive),1.1% (active),-24.2% (active),-45.6% (active),52.9% (inactive),98.5% (inactive),85.3% (inactive),91.4% (inactive),7.94% (active),19.9% (inactive),42.9% (inactive)
Nc1ccc2c(c1)Cc1cc(N)ccc1-2,89.9% (inactive),61.2% (inactive),90.5% (inactive),62.6% (inactive),106% (inactive),97% (inactive),86.4% (inactive),84.9% (inactive),100% (inactive),60.1% (inactive),104% (inactive),95% (inactive),68.6% (inactive),99.7% (inactive),107% (inactive),95.5% (inactive),82.3% (inactive),83.2% (inactive),87.6% (inactive),84.4% (inactive)
COc1cc(-c2ccc(N)c(OC)c2)ccc1N,118% (inactive),96% (inactive),104% (inactive),93.6% (inactive),107% (inactive),100% (inactive),92.5% (inactive),118% (inactive),118% (inactive),113% (inactive),173% (inactive),143% (inactive),96.5% (inactive),114% (inactive),94.4% (inactive),104% (inactive),105% (inactive),120% (inactive),104% (inactive),105% (inactive)
O=C(O)C(O)c1ccc(Cl)cc1 (stereo unspecified),106% (inactive) and 118% (inactive),102% (inactive) and 120% (inactive),100% (inactive) and 107% (inactive),99.6% (inactive) and 87.7% (inactive),99% (inactive) and 105% (inactive),112% (inactive) and 108% (inactive),97.6% (inactive) and 104% (inactive),102% (inactive) and 106% (inactive),101% (inactive),106% (inactive),113% (inactive),102% (inactive),111% (inactive) and 92.1% (inactive),109% (inactive) and 103% (inactive),110% (inactive),102% (inactive) and 109% (inactive),101% (inactive) and 108% (inactive),–,116% (inactive) and 104% (inactive),102% (inactive) and 99.7% (inactive)
CN1CCN(c2ccc(Cl)cc2)CC1,18.1% (inactive),107% (inactive),90.7% (inactive),86.1% (inactive),102% (inactive),-11.9% (active),24.1% (inactive),97% (inactive),48.7% (inactive),87.3% (inactive),75.6% (inactive),56.2% (inactive),110% (inactive),72.5% (inactive),80.5% (inactive),98.6% (inactive),103% (inactive),68% (inactive),125% (inactive),101% (inactive)
C[C@@H]1C/C=C\C(=O)O[C@H](/C=C/C#C/C=C/C(C)(C)[C@@H](O)c2cccc(O)c2Br)[C@@H](C)/C=C/[C@H](C)C[C@H](OC(N)=O)C1,15.1% (inactive),22% (inactive),36.4% (inactive),3.1% (active),43.5% (inactive),35% (inactive),6.13% (active),41% (inactive),3.08% (active),25.7% (inactive),19.7% (inactive),5.45% (active),11.3% (inactive),20.3% (inactive),46.8% (inactive),50.3% (inactive),55.9% (inactive),–,41.5% (inactive),54.8% (inactive)
CCOC(=O)c1ccccc1C(=O)OCC,89.7% (inactive),80.3% (inactive),94.6% (inactive),84.8% (inactive),98.2% (inactive),98.4% (inactive),77.2% (inactive),104% (inactive),141% (inactive),94.8% (inactive),101% (inactive),128% (inactive),88.1% (inactive),84% (inactive),99.9% (inactive),96.4% (inactive),113% (inactive),64.7% (inactive),107% (inactive),95.5% (inactive)
COC(=O)[C@@H](C)C[C@H](Cc1ccccc1)NC(=O)c1cccc([C@@H](C[C@H](C(C)C)N(C)C(=O)[C@@H](NC(=O)[C@H]2CCCCN2C)C2CC2)OC(C)=O)n1,44.2% (inactive),54.6% (inactive),28.7% (inactive),40.6% (inactive),23.9% (inactive),24.7% (inactive),25.7% (inactive),-4.08% (active),-38.2% (active),16% (inactive),14.6% (inactive),14.5% (inactive),25.4% (inactive),14.4% (inactive),38.2% (inactive),52% (inactive),1.39% (active),23.3% (inactive),-47.5% (active),27% (inactive)
COc1cc2c(c(OC)c1OC)-c1ccc(O)cc1[C@@H](NC(C)=O)CC2,41.3% (inactive),44% (inactive) and 22.6% (inactive),29.1% (inactive) and 26.9% (inactive),25.5% (inactive) and 33.2% (inactive),11.1% (inactive) and 38.5% (inactive),24.8% (inactive) and 25.8% (inactive),-5.9% (active) and 16.1% (inactive),-12.9% (active),-13.2% (active) and -32.3% (active),20.6% (inactive) and -8.81% (active),34.5% (inactive) and -8.23% (active),15.1% (inactive) and -4.87% (active),25% (inactive) and -17.7% (active),15.7% (inactive) and 11.1% (inactive),33.2% (inactive) and 41.1% (inactive),19.3% (inactive),8.01% (active) and 6.47% (active),-24.2% (active) and 8.32% (active),-39.1% (active) and -30.9% (active),50.4% (inactive) and 29.5% (inactive)
O=[N+]([O-])c1cc(Cl)c(Cl)cc1Cl,143% (inactive) and 119% (inactive),106% (inactive) and 113% (inactive),94.6% (inactive) and 108% (inactive),104% (inactive) and 95.4% (inactive),120% (inactive),104% (inactive) and 109% (inactive),100% (inactive) and 107% (inactive),104% (inactive),114% (inactive),105% (inactive) and 106% (inactive),102% (inactive) and 103% (inactive),86.5% (inactive) and 108% (inactive),97.4% (inactive) and 112% (inactive),108% (inactive),110% (inactive) and 99.6% (inactive),108% (inactive) and 113% (inactive),123% (inactive) and 110% (inactive),111% (inactive) and 109% (inactive),119% (inactive),95.9% (inactive)
CCCCOCCOP(=O)(OCCOCCCC)OCCOCCCC,114% (inactive),97.7% (inactive),98% (inactive),100% (inactive),96.1% (inactive),102% (inactive),98% (inactive),89.1% (inactive),84.1% (inactive),110% (inactive),92.3% (inactive),98.9% (inactive),115% (inactive),107% (inactive),105% (inactive),114% (inactive),101% (inactive),–,118% (inactive),95.5% (inactive)
